In PubChem BioAssay AID1963317 (National Center for Advancing Translational Sciences (NCATS), 2024):
Inconclusive results are not listed. Activity calls are given as the source filed them. Calls follow the shape of the full dose curve.

Each compound was assayed against Tyrosine-protein kinase ABL1 (Homo sapiens) (UniProt P00519) (assay: ABL1 kinase (ABL1-N-HiBiT) enzymatic inhibition screen - Functional assay). Settings: luminescence; series mostly up to 57.5 µM.
Text: National Center for Advancing Translational Sciences (NCATS),
National Institute of Health (NIH), Maryland
Discovery and optimization of novel protein-binding ligands underlies many of the methods and applications of biology, drug discovery, clinical diagnostics, and environmental toxicology. Assays for detecting the interaction of, for example, a molecule with a macromolecular target also referred to here as the target of interest (TOI) is dependent on a compatible output technology. Depending on the nature and knowledge surrounding the TOI, whether a receptor, enzyme, regulatory subunit or scaffold, or a sequence-defined nucleic acid folded into a complex tertiary structure, assay strategies can vary widely.
Here we exploit ligand-biased changes in the structural dynamics of the target protein to control reporter alpha complementation allowing a non-competitive, non-functional, non-separation measure of ligand-target interaction.
Using a chemical library of >1,200 compounds enriched for scaffolds known to be associated with the inhibition of firefly luciferase (FLuc) activity (PubChem AIDs 2309) we first illustrate and compare the Structural Dynamics Response (SDR) assay vs. the standard functional FLuc enzyme assay (2). Secondly, we show the specificity and sensitivity of the SDR for the Abelson tyrosine kinase (ABL1) compared to the serine/threonine protein kinase A, using an enriched chemical library of 128 compounds selected, in part, for activity annotated with ABL1 kinase activity using the Pharos database (3).
(1) A. S. Dixon et al., NanoLuc Complementation Reporter Optimized for Accurate Measurement of Protein Interactions in Cells.
Chemistry & Biology, 19, 1060 - 1072 (2012).
(3) K. J. Kelleher et al., Pharos 2023: an integrated resource for the understudied human proteome. Nucleic Acids Res 51, D1405-D1416 (2023).
PROTOCOL TABLE (as described by Inglese J, Shamu CE and Guy RK. 2007)
SEQUENCE No. (e.g., 1, 2, 3, etc.); […] (e.g., C. elegans, Compounds, Incubation, Read, etc.); VALUE and DESCRIPTION.
1. Reagent. Dispense 4 uL ABL1-N-HiBiT enzyme per well at a final enzyme concentration of 10 nM in buffer with 87.5 uM ATP (functional assay) into columns 2-48 of four replicate Greiner 1536-well white, solid bottom high base, medium plates per assay. Dispense respective buffer without enzyme at 4 uL/well in column 1 of assay plates using BioRaptr 2.
2. Compounds. Library compounds added at 23 nL/well by pin transfer. DMSO neutral control and imatinib positive control added at 25 nL/well, transfer by Mosquito dispenser.
3. Incubation. Incubate enzyme and compounds at room temperature for 30 min, protected from light.
4. Reagent. (Functional assay) Transfer 25 nL of abltide peptide substrate to each well of four replicate kinase assay plates with Mosquito dispenser.
5. Incubation. (Functional assay) Kinase enzyme incubated with peptide substrate for 3 h at room temperature, protected from light.
6. Reagent. (Functional assay) Add 4 uL/well of Kinase-Glo Plus reagent (Promega) to kinase activity assay plates, in the presence of ATP.
7. Detector. (Functional assay) Luminescence measured using CCD-based camera (ViewLux) with settings as follows: Exposure, 1 sec; Gain, High; Speed, Slow; Binning, 2X.
Inglese J, Shamu CE and Guy RK, Reporting data from high throughput screening of small molecule libraries, Nature Chemical Biology, 2007, 3(8): 438-441. doi.org/10.1038/nchembio0807-438.

Chain of Tyrosine-protein kinase ABL1 (Homo sapiens) (P00519 whole entry, looked up): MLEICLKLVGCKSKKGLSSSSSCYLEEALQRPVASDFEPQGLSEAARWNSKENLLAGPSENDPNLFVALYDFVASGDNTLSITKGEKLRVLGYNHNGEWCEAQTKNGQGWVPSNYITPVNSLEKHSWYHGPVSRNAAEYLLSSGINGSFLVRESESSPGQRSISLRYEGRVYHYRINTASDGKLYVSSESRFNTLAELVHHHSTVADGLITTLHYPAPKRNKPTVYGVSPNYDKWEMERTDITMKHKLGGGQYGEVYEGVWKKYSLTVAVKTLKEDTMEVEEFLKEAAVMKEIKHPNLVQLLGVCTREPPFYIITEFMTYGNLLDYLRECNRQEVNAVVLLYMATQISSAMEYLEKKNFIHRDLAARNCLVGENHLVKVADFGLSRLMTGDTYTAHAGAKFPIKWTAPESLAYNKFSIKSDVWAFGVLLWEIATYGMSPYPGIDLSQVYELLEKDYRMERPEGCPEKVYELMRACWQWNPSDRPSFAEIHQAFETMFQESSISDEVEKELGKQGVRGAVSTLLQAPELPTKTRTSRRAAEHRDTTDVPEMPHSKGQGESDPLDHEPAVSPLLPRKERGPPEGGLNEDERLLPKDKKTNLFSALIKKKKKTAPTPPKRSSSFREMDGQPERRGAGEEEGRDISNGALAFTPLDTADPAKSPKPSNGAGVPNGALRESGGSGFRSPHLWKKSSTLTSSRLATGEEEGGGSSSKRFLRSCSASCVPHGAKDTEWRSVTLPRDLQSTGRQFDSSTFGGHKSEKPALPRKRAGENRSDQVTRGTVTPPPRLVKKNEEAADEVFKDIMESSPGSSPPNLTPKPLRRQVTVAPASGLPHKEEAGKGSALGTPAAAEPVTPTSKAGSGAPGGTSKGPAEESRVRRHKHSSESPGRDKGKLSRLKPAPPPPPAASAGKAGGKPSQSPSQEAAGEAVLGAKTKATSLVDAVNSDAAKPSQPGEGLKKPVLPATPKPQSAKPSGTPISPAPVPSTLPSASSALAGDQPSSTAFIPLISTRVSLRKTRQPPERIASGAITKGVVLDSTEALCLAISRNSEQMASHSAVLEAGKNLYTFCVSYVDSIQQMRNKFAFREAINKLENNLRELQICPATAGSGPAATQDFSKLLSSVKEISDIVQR

Q: How did the outcome turn out when O=[N+]([O-])O[C@H]1CO[C@H]2[C@@H]1OC[C@H]2O[N+](=O)[O-] was run?
A: inactive

Q: For CCNC(=O)C[C@@H]1N=C(c2ccc(Cl)cc2)c2cc(OC)ccc2-n2c(C)nnc21, which outcome is on record?
A: inactive

Q: How did the outcome turn out when O=C(NCCCNc1nc(Nc2ccc(N3CCOCC3)cc2)ncc1C1CC1)C1CCC1 was run?
A: inactive

Q: C/C(O)=C(\C#N)C(=O)Nc1cc(Br)ccc1Br was tested. Which outcome did it give?
A: inactive

Q: Which outcome does the source give for Cc1[nH]nc2ccc(-c3cncc(OC[C@@H](N)Cc4c[nH]c5ccccc45)c3)cc12 here?
A: inactive

Q: With N#Cc1cn([C@@H]2O[C@H](CO)[C@H](O)[C@@H]2O)c2ncnc(N)c12 as the compound, how does the outcome read?
A: inactive
